This assay can be described thus: binders of probe aFGF2 on microarray, primary screen, stem cell growth factor project, biochemical, small-molecule microarray, fluorescence 635/667 (AID 1067).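 Note: measures binding of biotinylated aFGF2 protein to printed compounds on slides; z-score merges feature fluorescence and signal-to-noise across triplicate slides.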 The settings on record: higher = more signal.
`C=CC[C@@]1(C(=O)NCC(O)CO)N=C(c2ccc(OCCCO)cc2)O[C@@H]1c1ccccc1CN=[N+]=[N-]` (some centres undefined): the composite z-score was -0.11. With `CO[C@H]1COC(=O)[C@@H](C)NC(=O)CC=C[C@@H](C)[C@H](OC)COC(=O)CC=C[C@@H]1C` the figure was -0.229.

`CC(C)C[C@@H]1NC(=O)[C@H]2C[C@@H](C(=O)NCCCCCC[N+](C)(C)C)[C@@H](c3ccc(O)cc3)N2C1=O`: the composite z-score was -0.189. For the compound `Cc1ccc(S(=O)(=O)N[C@H]2COC(=O)CC=C[C@H](C)COC(=O)N[C@@H](C)C(=O)CC=C[C@@H]2C)cc1`, the composite z-score is -0.22. Regarding `C#CCCCON=C1C[C@@H](O)[C@@H](O)[C@@H]2[C@@H]3C(=O)N(Cc4ccc5c(c4)OCO5)C(=O)[C@@H]3CC[C@@H]12`, the composite z-score is -0.0684. With `CO[C@H]1COC(=O)[C@@H](OCc2ccccc2)C=C[C@H](C)[C@@H](OC)COC(=O)[C@H](OCc2ccccc2)C=C[C@@H]1C` the figure was -0.136.

With `COCCOC(=O)N1C(=O)[C@@]2(c3cc(C#CCCO)ccc31)[C@H](c1ccc(OCCO)cc1)N1[C@H](c3ccccc3)[C@H](c3ccccc3)OC(=O)[C@H]1[C@@H]2C(=O)NC[C@H](O)c1ccccc1`, the composite z-score is -0.0628. With `NC(=O)NCC#Cc1ccc2c(c1)[C@]1(C(=O)N2)[C@H](c2ccccc2OCCO)N2[C@H](c3ccccc3)[C@H](c3ccccc3)OC(=O)[C@H]2[C@@H]1C(=O)N1CCN(c2ncccn2)CC1` the figure was -0.0145; with `COCCOC(=O)N1C(=O)[C@@]2(c3cc(C#CCCO)ccc31)[C@H](c1ccc(O)cc1)N1[C@H](c3ccccc3)[C@H](c3ccccc3)OC(=O)[C@H]1[C@@H]2C(=O)Nc1nc2ccccc2s1`, 0.0644.

The values are drawn from PubChem BioAssay.
